# Hits are enriched below; roughly 3.5% of the tested compounds scored in any of these assays.
# LmPK inh: inhibitors of Leishmania mexicana pyruvate kinase; 290,000 compounds, 0.37% hits; AID 1721; Q27686; Potency, µM (doses to about 57.5 µM), for the others: at the highest dose activity change, negative = inhibition, hits mostly inhibitors; purified LmPK, Kinase-Glo ATP luminescence, 1 h; note: % is set by controls: 0 for no effect and ±100 for the full control effect
# Target sequence (Q27686 whole entry, looked up): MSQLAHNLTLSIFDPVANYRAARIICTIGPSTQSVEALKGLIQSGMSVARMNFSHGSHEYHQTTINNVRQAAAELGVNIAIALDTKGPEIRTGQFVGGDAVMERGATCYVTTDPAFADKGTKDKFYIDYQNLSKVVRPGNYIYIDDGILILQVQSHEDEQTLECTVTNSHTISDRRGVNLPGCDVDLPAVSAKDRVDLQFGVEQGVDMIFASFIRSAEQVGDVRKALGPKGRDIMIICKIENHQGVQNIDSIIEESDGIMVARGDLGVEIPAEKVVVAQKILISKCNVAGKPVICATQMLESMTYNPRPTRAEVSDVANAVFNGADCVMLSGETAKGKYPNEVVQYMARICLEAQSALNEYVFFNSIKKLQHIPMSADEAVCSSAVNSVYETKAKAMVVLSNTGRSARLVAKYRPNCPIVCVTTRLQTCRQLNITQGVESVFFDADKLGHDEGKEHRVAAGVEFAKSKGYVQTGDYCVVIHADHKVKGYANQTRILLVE
#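 Purified LmPK (0.1 nM) with 0.5 mM PEP and 0.1 mM ADP in imidazole buffer pH 7.2 with MgCl2/KCl, 1 h at room temperature. ATP formed was read by luciferase luminescence and normalized to no-enzyme and uninhibited controls.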
# NS1 inh: blocks influenza NS1 protein function | 270,000 compounds, 0.4% hits | Potency, µM (top dose mostly 46.1 µM), for inactives: at the top dose activity, positive = more growth; calls by dose curve; note: actives are rising curves; nearly all actives have a fitted effect of over 50% in size
#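 A cell-based growth assay was used: compounds that relieve NS1-induced slow growth of budding yeast raise OD600. Assay medium was yeast nitrogen base with ammonium sulphate and -URA supplement, pH 6.0, with 2% galactose.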
# Giardia FBPA inh: blocks Giardia fructose-bisphosphate aldolase activity; AID 2451; purified Giardia FBPA; 290,000 compounds, 0.71% hits; A8B2U2; Potency, µM (highest dose often 59.6 µM), without a hit: at the highest dose activity, negative = inhibition, actives largely listed as inhibitors; note: % is set by controls: 0 for no effect and ±100 for the full control effect; nearly all actives have a fitted effect of over 55% in size
#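 Giardia FBPA (40 nM reagent) was preincubated 10 min at RT with compound (up to 57.5 uM final), then substrate plus GAPDH/TPI/NAD/arsenate coupling system with diaphorase/resazurin was added; resorufin fluorescence (525/598 nm) was read after 20 min.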
# Sm TGR block: blocks Schistosoma mansoni thioredoxin glutathione reductase | Q962Y6 | Potency, µM (titrated, usually from 114 µM), inactives show top-dose activity change, negative = inhibition, hits mostly inhibitors | 360,000 compounds, 3% hits | purified TGR, DTNB reduction, TNB absorbance 405 nm; note: % is set by controls: 0 for no effect and ±100 for the full control effect; nearly all actives have a fitted effect of over 60% in size
#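 First, TGR (20 nM dispensed) and NADPH were mixed with compound. Second, a 15 min room-temperature incubation followed. Third, further NADPH and then DTNB were added to start the reaction. Finally, TNB absorbance was monitored kinetically.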
# Tb PYK inh: blocks Trypanosoma brucei pyruvate kinase; AID 624173; TbPYK enzyme, Kinase-Glo Plus ATP luminescence, 45 min; 410,000 compounds, 0.12% hits; Q57TT1; Potency, µM (doses to about 76.8 µM), for inactives: top-dose activity, negative = inhibition, most hits filed as inhibitors; note: % is set by controls: 0 for no effect and ±100 for the full control effect; nearly all actives have a fitted effect of over 50% in size
#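 Luminescent Kinase-Glo Plus end-point after 45 min room-temperature reaction of T. brucei pyruvate kinase started with 130 uM ADP (final). Buffer TEA 50 mM pH 7.2 with KCl, MgCl2, BSA, Tween-20; titration-based qHTS with fitted concentration-effect curves.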
# RE007 growth inh: less growth of the S. pombe RE007 Vpr strain; S. pombe RE007 Vpr strain, BacTiter-Glo ATP luminescence, 24 h; Potency, µM (series often up to 92.2 µM), inactives show at the highest dose activity change, negative = less growth, most hits filed as inhibitors; 360,000 compounds, 0.21% hits; AID 651644; active = well fitted falling curve with a large enough effect; inconclusive = small, poorly fitted or top-dose-only effect; inactive = no such curve, though single readings can be large or run the other way; note: % is set by controls: 0 for no effect and ±100 for the full control effect; nearly all actives have a fitted effect of over 50% in size
#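 Fission yeast RE007 carrying one integrated HIV-1 vpr copy, seeded at OD 0.01 in PMG+AL medium with 23 nL pinned compound. Grown 24 h at 30 degrees; viability read by BacTiter-Glo luminescence after 5 min.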
# * marks the source's active call; other numbers are inactive results; ? = inconclusive; . = no result shown; [ ] = another dose, or the depositor's remark. Unless noted, calls come from the whole dose curve; as a rule, active = well fitted curve in the direction sought with a large enough effect; inconclusive = small, poorly fitted or top-dose-only effect, or another doubt; inactive = no such curve, though single readings can be large; an effect the other way counts as inactive or inconclusive. Potency is the fitted concentration of half-maximal effect.
SMILES,LmPK inh,NS1 inh,Giardia FBPA inh,Sm TGR block,Tb PYK inh,RE007 growth inh
Cc1ccc(NC(=O)c2cc3c(=O)[nH]c4ccccc4c3n2C)cc1F,.,.,.,-1%,1%,.
O=C1NCCCC2c3cc(O)c4ccccc4c3OC12N1CCCCC1 (stereo not drawn),?,10%,0.56µM*,2µM*,.,.
Cc1ccc(Cl)cc1N1C(=O)N(Cc2ccc(C#N)cc2)c2ccccc2S1(=O)=O,.,.,.,12%,3%,.
COc1ccccc1OCc1nc(C#N)c(NCCCn2ccnc2)o1,2%,1%,2%,45µM*,1%,7%
COc1ccc(C2=NN(C(=O)CSc3nc4ncc(Cl)cc4[nH]3)C(c3ccco3)C2)cc1 (stereo not drawn),2%,.,-5%,28µM*,-19%,1%
O=C(COC(=O)/C=C/c1ccc(F)cc1)NCc1ccco1,-2%,.,3%,3%,-3%,3%
O=C(NC(=S)Nc1cccc(S(=O)(=O)NC2=NCCC2)c1)c1cc(-c2ccco2)nc2ccccc12,-2%,20%,-6%,13µM*,-28%,14%
COc1ccc(C(=O)O)cc1NC(=S)NC(=O)CSc1ccc(Cl)cc1,6%,8%,-7%,?,-7%,10%
O=C1C(=Cc2ccco2)CCC1=Cc1ccco1,.,.,.,.,?,-13%
Cc1ccc(CS(=O)(=O)Cc2ccc(C(=O)NCc3ccccn3)o2)cc1,2%,15%,4%,40µM*,9%,9%
Cc1noc(-c2ccc(NC(C)c3ccccc3)c([N+](=O)[O-])c2)n1 (stereo not drawn),.,.,.,-2%,-3%,.
CCc1ccc2oc(-c3cc(N)ccc3O)nc2c1,?,?,-2%,-14%,-21%,?
Cc1ccc(-c2nc(CS(=O)CC(=O)NC3CCCCC3)c(C)o2)cc1 (stereo not drawn),-1%,?,.,13µM*,-7%,-6%
O=C(Nc1nccs1)C(=O)c1c[nH]c2ccccc12,0%,-42%,13%,-4%,3%,-12%
CCc1ccc(C2c3c(oc4ccc(F)cc4c3=O)C(=O)N2CCc2ccc(OC)cc2)cc1 (stereo not drawn),.,.,.,-19%,-1%,.
CC(=O)N1CCc2cc(CNC(=O)Cc3ccc(F)cc3)ccc21,.,.,.,-15%,0%,.
COc1ccc(CCNC(=O)c2noc(C)c2[N+](=O)[O-])cc1OC,6%,4%,5%,35µM*,-2%,4%
Cc1nn(Cc2ccccc2)c(C)c1C=C1C(=O)NC(=S)NC1=O,1%,15%,-21%,7.9µM*,?,20%
Cc1ccc(NC(=O)CC2Nc3cccc4cccc(c34)NC2=O)cc1 (stereo not drawn),.,.,.,40µM*,-1%,.
Cn1c(=O)[nH]c(=O)c2c1nc(N/N=C/C(Br)=C/c1ccccc1)n2CCO,0%,2%,?,5µM*,6%,2%
COc1ccccc1/C=C/c1nc(S(=O)(=O)c2ccccc2)c(N(C)C)o1,6%,-7%,-3%,10µM*,70%,-1%
Cc1ccccc1Nc1nc(N)nc(CCl)n1,-5%,1%,-5%,?,0%,5%
Cc1nc2c(c(C)c1CCC(=O)Nc1cccc(C(F)(F)F)c1)c(=O)n(C)c(=O)n2C,.,.,.,7%,6%,.
CC1CCN(C(CC(=O)c2ccccc2)C(=O)c2ccccc2)CC1 (stereo not drawn),.,.,.,.,20µM*,4.5µM*
O=C(C1=NN(c2ccccc2)C2C(=O)N(c3ccccc3)C(=O)C12)c1ccccc1 (stereo not drawn),0%,?,-3%,8%,-4%,19%
SMILES,LmPK inh,NS1 inh,Giardia FBPA inh,Sm TGR block,Tb PYK inh,RE007 growth inh
Cc1oc(-c2ccc(Cl)cc2)cc1C(=O)O,-6%,-135%,9%,0%,-5%,-4%
Cc1nc(N)c(C#N)c(-c2ccccc2)c1C,5%,-6%,-3%,-23%,-4%,21%
CC(/C=C/c1ccc(Cl)o1)=C\C(=O)O,-11%,-200%,3%,8.9µM*,-6%,-14%
O=c1ccc2ccc(O)c(O)c2o1,.,5%,10µM*,.,.,.
CCOC(=O)c1c(C)[nH]c(C(=O)N/N=C\c2ccccc2O)c1C,-3%,-8%,-15%,-2%,-2%,-10%
Cc1ccc(C)c(Cn2c(=O)n(-c3ccc(Cl)cc3)c(=O)c3c4c(sc32)CCC4)c1,.,.,.,-4%,5%,.
COc1ccc(N=c2ssnc2Cl)cc1,-8%,-26%,?,56µM*,-18%,?
O=C(/C=C/c1ccco1)NCc1ccco1,6%,2%,2%,4µM*,-4%,21%
CN(CC(=O)Nc1ccc(F)c(F)c1F)C(=O)C1CCCN1C(=O)c1cccs1 (stereo not drawn),.,.,.,.,5%,-18%
CCC1CO/C(=C(\C(Cl)=C(Cl)Cl)[N+](=O)[O-])N1Cc1ccc(Cl)nc1 (stereo not drawn),0%,3%,-22%,0%,-5%,5%
C=CC1=C2C=C(C3CC3)N(CCCOC(C)C)C=C2C(=O)C(C)(OC(=O)c2ccco2)C1=O (stereo not drawn),-2%[11.5 µM],.,?,.,.,.
Cc1oc(-c2ccc(C(=O)Nc3cccc(C(F)(F)F)c3)cc2)nc1CSc1ccccc1,.,.,.,15%,0%,.
O=C(CC1C(=O)NCCN1CC1CCCCC1)NCc1ccc(Cl)cc1 (stereo not drawn),1%,-2%,1%,?,0%,0%
COCCn1c(C)cc(O)c(C(c2ccccc2OC)N2CCN(c3ccccc3)CC2)c1=O (stereo not drawn),.,.,.,3.5µM*,1%,.
Cc1cc(SC#N)cc(C)c1NC(=O)CCl,2%,-3%,-8%,14µM*,-9%,18%
N#CC1(C#N)CC(C=O)=C(N)C1(C#N)CC(=O)C12CC3CC(CC(C3)C1)C2 (stereo not drawn),3%,-11%,-3%,40µM*,-19%,-2%
CCOc1ccc2nc(CN3CCN(Cc4ccccc4OCC)C(CCO)C3)ccc2c1 (stereo not drawn),2%,12%,-27%,?,4%,-5%
CCOC(=O)Cn1c(=O)n(C2CCCCC2)c2nc(-c3ccc(C(C)C)cc3)nc(C(N)=O)c21,.,.,.,-2%,-2%,.
COc1ccccc1NC(=O)CSc1sc2c(O)cc(=O)[nH]c2c1C#N,-2%,28%,-19%,14µM*,-13%,-3%
CCCn1c(CN2CCN(C(=O)c3ccco3)CC2)nc2cc(S(=O)(=O)N(C)C)ccc21,.,.,.,28µM*,3%,6%
Cc1ccccc1CN1CCN(CC(=O)NCc2ccco2)C1=O,1%,-2%,1%,40µM*,-5%,7%
COC(=O)c1c(NC(=O)c2ccco2)sc2c1CCN(C(C)C)C2,4%,-1%,-28%,-33%,-5%,0%
COc1ccc(C(=O)Cn2c(C)nc([N+](=O)[O-])c2Br)cc1,-1%,-38%,2%,2.5µM*,2%,32%
